Most compounds without a hit are left out; they make up all but 1.3% or so of the library.
Fam108B inh – blocks mouse Fam108B hydrolase in RBBP9 counter-screen; 300,000 compounds, 0.33% hits; inhibition, % at 9.51 µM; recombinant Fam108B, FP-Rh probe fluorescence polarization;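 active = inhibition above the screen mean inhibition plus 3 SD, computed separately per campaign, cut at about 18% in these data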;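 also: inhibitors lower polarization as less probe binds the enzyme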
LYPLA2 counter – LYPLA2 (human) inhibition in PME1 counter-screen | recombinant LYPLA2, FP-Rh probe fluorescence polarization | inhibition, % at 5.9 µM | 320,000 compounds, 0.38% hits | AID 2177;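 active = inhibition above the screen-wide mean plus 3 SD, limit set per campaign, cut at about 26% in these data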;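 also: 0% = LYPLA2 with DMSO and 100% = wells lacking LYPLA2 enzyme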
Target sequence (O95372 whole entry, looked up): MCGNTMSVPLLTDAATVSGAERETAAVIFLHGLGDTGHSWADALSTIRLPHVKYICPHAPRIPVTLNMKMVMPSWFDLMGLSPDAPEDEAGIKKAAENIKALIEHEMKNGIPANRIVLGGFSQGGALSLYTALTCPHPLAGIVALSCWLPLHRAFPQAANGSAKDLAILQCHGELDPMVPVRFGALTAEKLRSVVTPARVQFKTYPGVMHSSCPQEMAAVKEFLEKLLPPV
PME-1 inh – blocks human protein phosphatase methylesterase 1 | inhibition, % at 5.9 µM | Q9Y570 | 320,000 compounds, 0.53% hits | recombinant PME-1, FP-Rh probe fluorescence polarization;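 active = inhibition above the campaign mean of all compounds plus 3 SD, cut at about 26% in these data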;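 also: competitive labeling of PME-1 active site by serine hydrolase directed probe; 0% = PME-1 with DMSO and 100% = wells lacking PME-1 enzyme; inhibitors block probe labeling so polarization falls and inhibition rises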
Target sequence (Q9Y570 whole entry, looked up): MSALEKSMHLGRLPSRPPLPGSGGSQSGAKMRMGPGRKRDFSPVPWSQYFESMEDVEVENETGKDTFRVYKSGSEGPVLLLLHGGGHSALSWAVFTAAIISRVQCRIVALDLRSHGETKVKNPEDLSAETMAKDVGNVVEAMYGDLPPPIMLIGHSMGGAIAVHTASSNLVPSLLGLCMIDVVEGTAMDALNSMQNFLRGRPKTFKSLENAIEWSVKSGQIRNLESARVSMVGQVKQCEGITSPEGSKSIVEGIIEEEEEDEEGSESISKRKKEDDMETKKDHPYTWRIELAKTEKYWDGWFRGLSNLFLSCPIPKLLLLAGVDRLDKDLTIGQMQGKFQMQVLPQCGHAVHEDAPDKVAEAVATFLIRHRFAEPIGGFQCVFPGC
PREPL inhibitor – inhibits the human prolyl oligopeptidase-like enzyme; Q4J6C6; recombinant PREPL, fluorescence polarization activity-based probe; inhibition, % at 5.96 µM; 320,000 compounds, 0.68% hits; AID 2751;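 also: 0% = enzyme with DMSO and 100% = wells lacking enzyme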
LYPLA1 inh – blocks human lysophospholipase 1, a PME1 counter-screen | recombinant LYPLA1, FP-Rh probe fluorescence polarization | inhibition, % at 5.9 µM | 320,000 compounds, 0.16% hits | AID 2174;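 active = inhibition above the mean of all tested compounds plus 3 SD, set per campaign, cut at about 14% in these data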;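 also: inhibitors block serine hydrolase probe labeling of LYPLA1 so polarization falls; 0% = enzyme with DMSO and 100% = wells lacking LYPLA1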
LYPLA1 confirm – counter-screen for PME1 inhibitors: confirmation of human LYPLA1 inhibitors; shares compounds with LYPLA1 inh; recombinant LYPLA1, FP-Rh probe fluorescence polarization; inhibition, % at 5.9 µM; 480 compounds, 69% hits;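 active = mean inhibition across replicates above the hit cutoff set in the primary screen, cut at about 15% in these data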;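 also: loss of FP-Rh probe labeling of LYPLA1 seen as lower polarization; 0% = LYPLA1 with DMSO and 100% = wells lacking LYPLA1 enzyme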
LYPLA2 confirm – counter-screen for PME1 inhibitors: confirmation of human LYPLA2 inhibitors; 1,100 compounds, 72% hits; AID 2232; recombinant LYPLA2, FP-Rh probe fluorescence polarization; shares compounds with LYPLA2 counter; inhibition, % at 5.9 µM;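 active = mean inhibition across replicates above the hit cutoff set in the primary screen, cut at about 26% in these data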;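 also: blocked labeling of the enzyme by serine hydrolase FP-Rh probe lowers polarization; 0% = enzyme with DMSO and 100% = wells lacking LYPLA2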
LYPLA2 ABPP – blocks human acyl-protein thioesterase 2 in gel ABPP. AID 652029. shares compounds with LYPLA2 counter. inhibition, % at 20 µM. rhLYPLA2 in mouse brain proteome, gel ABPP FP-Rh. 150 compounds, 30% hits;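 active = inhibition of LYPLA2 enzyme probe labeling above about 50%, limit read from the data; inactive = inhibition below that limit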;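 also: loss of FP-Rh probe labeling of the LYPLA2 gel band measured as band density; 0% = DMSO only control band and 100% = blank gel background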
PREPL inh cf – human PREPL inhibition, confirmation; shares compounds with PREPL inhibitor; 2,000 compounds, 67% hits; inhibition, % at 5.96 µM; recombinant PREPL, fluorescence polarization activity probe; AID 2803;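 also: 0% = protein with DMSO and 100% = wells lacking protein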
* marks the source's active call; other numbers are inactive results; . = not tested or not shown. Rule as the data show it, unless noted: active = inhibition above about 43%; inactive = the rest.

SMILES	Fam108B inh	LYPLA2 counter	PME-1 inh	PREPL inhibitor	LYPLA1 inh	LYPLA2 confirm	others
C#CCOCCOCCOCCNc1nc(N2CCN(C(=O)[C@H](Cc3cc4ccccc4[nH]3)n3cc([C@@H](N)C(C)CC)nn3)CC2)nc(N2CCN(C(=O)[C@H](Cc3cc4ccccc4[nH]3)n3cc([C@@H](N)Cc4ccc(O)cc4)nn3)CC2)n1 (some centres not stated)	-19.5	-20.2	-28.3	57.6*	16.6*	.	LYPLA1 confirm=34.3*;PREPL inh cf=56.6*
O=C(Cc1ccc([N+](=O)[O-])cc1)N1CCN(c2ccc([N+](=O)[O-])cc2)CC1	0.6	69.1*	8.1	28.9	6.4	69.4*	LYPLA2 ABPP=70.0*
O=C(NNC(=O)c1cccc(C(F)(F)F)c1)c1ccc(-n2cnnn2)cc1	.	.	.	3.0	.	.
Cc1c(Cl)cccc1NC(=S)N1CCC(N(C)CC2CCCO2)CC1 (configuration not stated)	-6.1	-3.3	-6.1	4.2	-3.6	.
CN(Cc1nc(-c2ccccn2)no1)S(=O)(=O)c1ccccc1	-3.2	-4.2	4.1	2.9	-3.4	.
CN(Cc1ccco1)c1ncnc2ccc(-c3ccc4c(ccn4C)c3)cc12	.	-14.0	0.5	29.6	-1.3	.
O=C(Cn1cnc2ccccc2c1=O)c1ccc(Br)cc1	1.0	28.6*	3.4	9.3	-5.8	42.4*
O=C(NNC(=O)c1cc2ccccc2oc1=O)c1ccccc1[N+](=O)[O-]	-1.5	27.5*	2.8	6.0	4.9	2.5
CCOC(=O)c1c(C)[nH]c(C)c1C(=O)COC(=O)CCc1ccccc1	.	.	.	7.7	.	.
Cc1nc2ccc(NC(=O)c3ccc(C)c(S(=O)(=O)N4CCOCC4)c3)cc2s1	.	-2.0	-9.9	-1.9	-2.4	.
COc1ccc(N2CCN(C(=O)CNC(=O)c3cn(-c4ccccc4OC)c(=O)c4ccccc34)CC2)cc1	-1.5	76.3*	3.1	14.0	15.4*	81.0*	LYPLA1 confirm=25.7*
CN(Cc1nc(-c2ccc(Cl)cc2)no1)C(=O)c1ccc2c(c1)OCO2	0.7	33.8*	3.6	6.9	13.3	34.5*
COc1ccc(C(CNC(=O)COc2c(C)cc(C)cc2C)N2CCOCC2)cc1 (configuration not stated)	.	5.9	-1.5	10.2	-3.4	.
COc1cc([C@H]2Oc3cc([C@H]4Oc5cc(O)cc(O)c5C(=O)[C@@H]4O)ccc3O[C@@H]2CO)ccc1O	0.2	70.2*	1.2	11.5	20.8*	74.5*	LYPLA1 confirm=37.0*
O=C(Nc1ccc(S(=O)(=O)C(F)F)cc1)c1cccc(S(=O)(=O)N2CCOCC2)c1	0.9	35.3*	-3.5	-1.9	-6.4	37.6*
Cc1c(Nc2ccc3nonc3c2[N+](=O)[O-])c(=O)n(-c2ccccc2)n1C	-1.8	31.6*	-2.7	0.4	-0.7	36.6*
CCOC(=O)CCc1c(C)nc(SCc2ccc(C(=O)O)cc2)c(C#N)c1C	-1.0	43.3*	-0.8	-3.4	20.4*	58.9*	LYPLA1 confirm=39.4*
CC1CCCC(C)N1/N=C/c1ccc(C(=O)O)cc1 (configuration not stated)	-0.9	4.4	5.4	20.3	-0.7	.
COc1cc(C(=O)NCCOc2cc(C)cc(C)c2)cc(OC)c1OC	4.3	-3.1	3.8	-5.7	2.2	.
Cc1cc(C)cc(Oc2coc3cc(OC(=O)c4cccs4)ccc3c2=O)c1	-9.3	28.7*	-0.7	20.3	2.1	18.2
COc1ccc(CN(C)CC(=O)Nc2cccc(S(=O)(=O)N3CCCC3)c2)cc1F	.	.	.	16.3	.	.
O=c1ccc2ccc(Oc3ccc([N+](=O)[O-])cc3Cl)cc2o1	2.7	69.9*	7.2	26.7	16.2*	66.4*	LYPLA1 confirm=21.8*
C(=N\n1cnnc1)/c1ccc(OCc2cccc3ccccc23)cc1	-3.8	52.3*	-6.2	49.9*	15.6*	38.7*	LYPLA1 confirm=20.0*;PREPL inh cf=43.0
S=c1[nH]nc(-c2cc3c(s2)-c2ccccc2CC3)o1	10.1	-0.1	22.4	8.1	17.3*	.	LYPLA1 confirm=20.7*
O=C(NCCN1CCOCC1)c1cc(Cl)ccc1[N+](=O)[O-]	0.4	2.3	2.1	7.6	-0.5	.
SMILES	Fam108B inh	LYPLA2 counter	PME-1 inh	PREPL inhibitor	LYPLA1 inh	LYPLA2 confirm	others
CCn1nc(C)cc1C(=O)N1CCCC(N2CCN(c3cccc(Cl)c3)CC2)C1 (configuration not stated)	1.3	45.9*	4.0	14.8	3.0	46.5*
CCn1c(SCC(=O)NC2CCCCC2)nc2ccccc2c1=O	-0.6	14.5	1.3	8.6	0.7	.
Nc1nc(-c2ccco2)c(-c2ccco2)s1	13.8	-2.4	0.9	10.7	-2.6	.
CCOC(=O)CSc1nnc(CSc2nc3sc4c(c3c(=O)[nH]2)CCCC4)n1-c1ccccc1	0.6	77.5*	3.4	4.1	15.8*	80.0*	LYPLA1 confirm=15.4*
O=C(NC(=S)Nc1ccc(N2CCOCC2)cc1)c1ccco1	-0.5	13.1	1.6	4.0	2.3	.
CC(C)(C)c1cc(C(=O)N/N=C/c2ccc(-c3ccccc3[N+](=O)[O-])o2)n[nH]1	8.5	35.9*	31.9*	49.8*	25.6*	0.9	LYPLA1 confirm=0.3;PREPL inh cf=18.7
COCCn1c(=NC(=O)CN2C(=O)CCC2=O)sc2cc(S(N)(=O)=O)ccc21	3.5	1.6	-7.3	-3.9	-1.2	.
Cc1ccc(C(=O)N2CCN(c3ccc(NC(=O)COc4ccccc4C)cc3)CC2)cc1	-1.9	29.3*	4.7	51.9*	2.1	26.8*	PREPL inh cf=50.8*
CC(=O)Nc1ccc(C=NNc2ccc(S(=O)(=O)Nc3ccccc3C(=O)O)cc2[N+](=O)[O-])cc1	.	.	.	37.2	.	.
O=C(Nc1ccc2oc(-c3cccnc3)nc2c1)c1ccc2c(c1)OCCO2	-5.8	47.2*	-15.1	10.3	20.7*	48.7*	LYPLA1 confirm=53.2*
CCOC(=O)c1ccccc1-n1c(C)cc(C2N=C(N)Nc3nc4ccccc4n32)c1C (configuration not stated)	5.2	71.3*	-143.5	-9.1	8.6	77.4*
NS(=O)(=O)c1ccc(CCNC(=O)c2ccc(NC3=NC4CS(=O)(=O)CC4S3)cc2)cc1 (configuration not stated)	0.7	1.7	-3.6	-3.6	-2.0	.
CCC(CC)C(=O)Nc1nnc(CCc2ccccc2)s1	-3.6	5.7	-0.4	-8.5	0.8	.
CCN1/C(=C/C=C/c2oc3ccc(-c4ccccc4)cc3[n+]2CC)Oc2ccc(-c3ccccc3)cc21	-10.9	64.1*	72.1*	66.5*	58.4*	-176.4	LYPLA1 confirm=-47.4;PREPL inh cf=-11.9
O=C(CCNc1cccc(F)c1)c1cccc([N+](=O)[O-])c1	-3.5	5.0	-3.4	10.1	0.0	.
Cc1ccc(Cl)cc1NC(=O)CN1CCN(S(=O)(=O)N2CCC(C)CC2)CC1	-1.7	-2.4	-0.4	0.1	-1.5	.
C#CCOCCOCCOCCNc1nc(N2CCN(C(=O)CCCCCCCCCCNC(=O)[C@H]([C@@H](C)CC)n3cc(CCCCCN)nn3)CC2)nc(N2CCN(C(=O)CCCCCCCCCCNC(=O)[C@@H]([C@H](C)O)n3cc(C)nn3)CC2)n1	-1.8	29.1*	-6.8	46.4*	-0.5	29.5*	PREPL inh cf=33.4
CCN(c1cccc(C)c1)S(=O)(=O)c1cc(CN2C(=O)c3cccnc3C2=O)ccc1OC	0.3	0.8	4.7	-1.5	-4.2	.
